About 79,000 compounds went through this panel and 15% of them were active in at least one assay; those are over-represented in the sample as a whole. Activity calls are given as the source filed them. Cut-off read from the data, not from the text of the source: active = growth inhibition above about 70%; inactive = the rest.
Assays:
[1] = NCI Yeast Anticancer Drug Screen. Data for the rad50 strain (AID 155);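 note: 0% = growth of vehicle-only cultures of the same strain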; settings: S. cerevisiae rad50 strain growth inhibition; at 50.0 µM; hits give high values
Procedure, shortened: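 Readout: growth inhibition relative to vehicle-treated cultures. Compound exposure was carried out in a genetically defined yeast strain deficient in DNA damage repair.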

[2] = NCI Yeast Anticancer Drug Screen. Data for the mec2-1 strain (AID 157); settings: S. cerevisiae mec2-1 strain, at 50.0 µM, hits give high values
Procedure, shortened: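 Each compound was tested on mec2-1 yeast, a strain altered in DNA damage repair or cell cycle control. Growth inhibition is reported relative to vehicle.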

[3] = NCI Yeast Anticancer Drug Screen. Data for the sgs1 mgt1 strain (AID 161);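 note: 0% = growth of cultures given vehicle only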; settings: S. cerevisiae sgs1 mgt1 strain, at 50.0 µM, hits give high values
Procedure, shortened: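 Inhibition of yeast growth, normalised to vehicle-treated controls, is reported for a strain bearing genetic alterations in DNA damage repair.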

[4] = NCI Yeast Anticancer Drug Screen. Data for the cln2 rad14 strain (AID 165);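 note: 0% = growth equal to vehicle treated cultures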; settings: S. cerevisiae cln2 rad14 strain, at 50.0 µM, hits give high values
Procedure, shortened: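 Test compounds were added to cln2 rad14 yeast cultures; inhibition of growth was then determined by comparison with vehicle treatment.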

[5] = NCI Yeast Anticancer Drug Screen. Data for the bub3 strain (AID 167); settings: S. cerevisiae bub3 mutant strain, at 50.0 µM, hits give high values
Procedure, shortened: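 Readout: yeast growth inhibition, expressed relative to vehicle-only wells. The test organism is a mutant strain from a panel with lesions in DNA repair or checkpoint genes.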

[6] = NCI Yeast Anticancer Drug Screen. Data for the mlh1 rad18 strain (AID 175); settings: S. cerevisiae mlh1 rad18 strain growth inhibition; at 50.0 µM; hits give high values
Procedure, shortened: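 Inhibition values reflect reduced growth of mutant yeast versus vehicle-treated controls following compound exposure; the mutations affect DNA damage repair.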

Measured: growth inhibition

OC(c1ccccc1)C(Cl)(Cl)Cl (configuration not stated)
inactive: [1] 17.1% | [2] -10.8% | [3] 13.7% | [4] -42.1% | [5] -14.1% | [6] 3.55%

CCOC(=O)c1c(SC)nc(-c2ccc(Cl)cc2)sc1=N
inactive: [1] 18.4% | [2] 19.6% | [3] 24.8% | [4] 25.9% | [5] 28.1% | [6] -19.7%

CC(=O)OC1CCC2(C)C(CC(=O)C3C2CCC2(C)C(OC(C)=O)CCC32)C1 (configuration not stated)
inactive: [1] 7.35% | [2] 7.35% | [3] 1.5% | [4] 15.8% | [5] -4.2% | [6] 2.15%

COC(=O)C1=CCCN(C)C1
inactive: [1] 0.15% | [2] -0.6% | [3] 10.2% | [4] -0.4% | [5] 2.15% | [6] 3.7%

OC1CN=C2c3ccccc3C(O)(c3ccc(Cl)cc3)N2C1 (configuration not stated)
inactive: [1] 23.8% | [2] 22.1% | [3] 37.2% | [4] -1.9% | [5] 22.7% | [6] 37.5%

Nc1c(Cl)c(Cl)nc(C(=O)O)c1Cl
inactive: [1] 16% | [2] 9% | [3] 7.05% | [4] 3.8% | [5] 21.5% | [6] 24.2%

COP(=O)(OC)C(O)C(Br)(Br)Br (configuration not stated)
inactive: [1] 28.6% | [2] 23.1% | [3] 45.2% | [4] 34.8% | [5] 11.7% | [6] 23.8%

O=[N+]([O-])c1ccc2sc3ccccc3c2c1
inactive: [1] 63.1% | [2] 12.2% | [3] 26.3% | [4] 44% | [5] -3.35% | [6] 58.8%

Cn1cc([N+](=O)[O-])c([N+](=O)[O-])c1
inactive: [1] -3.8% | [2] 2.5% | [3] -11.6% | [4] -74.8% | [5] -6.3% | [6] 0.85%

CCCCNC(=O)CCl
inactive: [1] 13.4% | [2] 13.7% | [3] 9.15% | [4] -0.4% | [5] 9.3% | [6] 13.8%

Nc1ccc2ncccc2c1 (tested in a mixture with another compound)
inactive: [1] 39.2% | [3] 45.5% | [4] 56.4% | [5] 46.5% | [6] 26.2%
active: [2] 97.5%

O=C(Nc1cccc(S(=O)(=O)F)c1)/C(=C/c1ccc([N+](=O)[O-])cc1)c1ccccc1
active: [1] 88.5% | [2] 86% | [3] 86.7% | [4] 79.2% | [5] 81.2% | [6] 88.2%

O=C(N/N=C/c1cc(Cl)cc(Cl)c1[O-])c1ccccc1O.O=C(N/N=C/c1cc(Cl)cc(Cl)c1[O-])c1ccccc1O.[Ni+2]
inactive: [1] -8.75% | [2] -15.8% | [3] -14.8% | [4] -41.2% | [5] 6.9% | [6] -17.1%

O=c1[nH]c(=O)c2[nH]c(N=Nc3ccc(N(CCCl)CCCl)cc3)nc2[nH]1
inactive: [1] 20.9% | [2] 6.1% | [3] 34.6% | [4] 38.1% | [5] 10.7% | [6] 17.6%

CCCCSP(=O)(SCCCC)N1CCCCC1
active: [1] 98.9% | [2] 99.2% | [3] 98.8% | [4] 97.8% | [5] 98.8% | [6] 99%

Oc1ccccc1/C=N/Sc1ccccc1.Oc1ccccc1/C=N/Sc1ccccc1.[Ni+2]
inactive: [1] 3.2% | [2] -0.85% | [3] 30.6% | [4] -6.6% | [5] 12.7% | [6] 36%

Cc1cccc2c1[se]c1ccccc12
inactive: [1] -11.5% | [2] -3.85% | [3] -12% | [4] 4.45% | [5] 2.7% | [6] -17.1%

COC12C(COC(N)=O)C3=C(C(=O)C(C)=C(N4CC4)C3=O)N1CC1NC12 (configuration not stated)
active: [1] 87.7% | [2] 90.3% | [3] 90.9% | [4] 86.3% | [5] 88.8% | [6] 87.2%

CCCCOP(=O)(/C=C/c1cccs1)OCCCC
active: [1] 81.2% | [3] 79%
inactive: [2] 37% | [4] 7.95% | [5] 61.5% | [6] 37.1%

O=P(Oc1ccccc1)(Oc1ccccc1)Oc1c(Cl)c(Cl)c(O)c(Cl)c1Cl
inactive: [1] 23.6% | [2] 10% | [3] 38.9% | [4] 19.1% | [5] -16.4% | [6] 2.35%

CNC(=O)Oc1cccc2c(OC3OC(CO)C(O)C(O)C3O)cccc12 (configuration not stated)
inactive: [1] -25.5% | [2] 19.4% | [3] -12.8% | [4] -16.7% | [5] 2.05% | [6] -23.9%

[Cl][Sn]1([Cl])[CH2]CCCCCC[CH2][Sn]([Cl])([Cl])[CH2]CCCCCC[CH2]1
inactive: [1] 26.4% | [2] 6.75% | [3] 24.1% | [4] 33.8% | [5] -2.05% | [6] 18.7%

O=P(O)(O)c1ccccc1
inactive: [1] -10.4% | [2] -3.85% | [3] 8.85% | [4] -18.9% | [5] 2.6% | [6] 4.65%

Nc1ccc(CCc2ccc(S(=O)(=O)F)cc2)cc1
active: [1] 94.8% | [2] 95.9% | [3] 98.3% | [4] 92.8% | [5] 92.7% | [6] 92.6%

COc1ccc(C(OCC2OC(n3ccc(Oc4c(F)c(F)c(F)c(F)c4F)nc3=O)CC2OP(OCCC#N)N(C(C)C)C(C)C)(c2ccccc2)c2ccc(OC)cc2)cc1 (configuration not stated)
inactive: [1] 18.1% | [2] 4.8% | [3] 6.65% | [4] -9.2% | [5] -7.2% | [6] -2.65%

C=C1CC2C3CC=C4CC(OC(C)=O)CCC4(C)C3CCC2(C)C1=O (configuration not stated)
inactive: [1] 31.7% | [2] 13.8% | [3] 6.15% | [4] 0.55% | [5] 15.8% | [6] 15.7%

NNC(N)=O
inactive: [1] 1.3% | [2] 23.1% | [3] -38.9% | [4] -18.3% | [5] -13.2% | [6] -14.8%

CCC(=O)OC1(c2ccccc2)CCN(CCC(=O)c2ccccc2)CC1
inactive: [1] 45.5% | [2] 28.4% | [3] 36.8% | [4] 19.2% | [5] 36.8% | [6] 25.9%

CC(=[N-])CC(C)=O.CC(=[N-])CC(C)=O.[Cu+2]
inactive: [1] 14.9% | [2] 14.5% | [3] 10.8% | [4] -18.3% | [5] -4.4% | [6] 8.2%

O=C1C(F)=C(F)C(=O)C(F)=C1F
inactive: [1] 16.2% | [2] -4.75% | [3] 8.35% | [4] -2.85% | [5] 21.5% | [6] -1.7%

COc1ccc(C(C#N)C(C)=O)cc1 (configuration not stated)
inactive: [1] 6.75% | [2] 4.85% | [3] 12.4% | [4] 4.45% | [5] -3.9% | [6] -12.4%

COC(=O)CCCCCCCCCCN(CCCl)CCCl
inactive: [1] 39.6% | [2] 29.1% | [3] 31.9% | [4] 26.2% | [5] 21% | [6] 67%

CC(/C=C/C1OC(=O)C=CC1C)=C\C(C)C/C=C/C(C)=C/C(CO)C(=O)C(C)C(O)C(C)C/C(C)=C/C(=O)O (configuration not stated)
active: [1] 73.1% | [3] 81.9% | [5] 77.6% | [6] 87.4%
inactive: [2] 62.2% | [4] 62.6%

COc1ccc(CCN)c(OC)c1
inactive: [1] -11.2% | [2] 2.8% | [3] -3.5% | [4] -13.1% | [5] -8.25% | [6] -35.1%

CC(C)C(O)(C(=O)OCC1=CC[N+]2([O-])CCC(O)C12)C(C)O (configuration not stated)
inactive: [1] -16.9% | [2] -29.7% | [3] -9.7% | [4] 4% | [5] -7.45% | [6] -7.3%

Cc1ccc2c(c1)Cc1ccccc1-2
inactive: [1] 22.9% | [2] -17.2% | [3] 16.9% | [4] 23.7% | [5] 10.2% | [6] 34.9%

C=C(C(=C)P(=S)(C(C)C)C(C)C)P(=S)(C(C)C)C(C)C
inactive: [1] -8.65% | [2] -10.6% | [3] 4.75% | [4] 24.1% | [5] -7% | [6] -3.45%

CSCCC(NC(=O)C(Cc1ccccc1)NC(=O)CNC(=O)CNC(=O)C(N)Cc1ccc(O)cc1)C(=O)O (configuration not stated)
inactive: [1] 12.4% | [2] 2.2% | [3] -6.45% | [4] 26.2% | [5] 14.4% | [6] 16.2%

O=S1(=O)CCCCO1
inactive: [1] -6% | [2] 1.65% | [3] -10.9% | [4] 17.2% | [5] -8.95% | [6] 4.4%

CC1(C)COP(=S)(SCCC#N)OC1
inactive: [1] -38.8% | [2] -7.1% | [3] 0.95% | [4] -29.4% | [5] 12.8% | [6] -0.55%

Cc1ccnc(NN=O)c1
inactive: [1] -2.35% | [2] -18.8% | [3] -6.75% | [4] -1.05% | [5] -17.1% | [6] 2.25%

CC(C)CC(C)(C)COP(=S)(OCC(C)(C)CC(C)C)OCC(C)(C)CC(C)C
inactive: [1] 13.6% | [2] -15% | [3] 0.8% | [4] -37% | [5] -8.75% | [6] 10.6%

Source: PubChem BioAssay (NCI)
